# Results: PubChem BioAssay (NCI)
# Compounds without any hit were thinned out: in the full panel of roughly 79,000, 15% have a hit. Unmarked numbers belong to inactive results. Active and inactive are the calls of the source. No stated cut-off is given here; in the data, active means growth inhibition above about 70%; inactive means the rest.
# Key:
# [1] = NCI Yeast Anticancer Drug Screen. Data for the rad50 strain (AID 155);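 further: 0% = growth of vehicle-only cultures of the same strain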; conditions: S. cerevisiae rad50 strain growth inhibition; at 50.0 µM; active compounds read high
# Method in brief: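 A DNA repair-deficient yeast mutant serves as the test organism; compound-induced growth inhibition is calculated against vehicle-treated cells.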
# [2] = NCI Yeast Anticancer Drug Screen. Data for the mec2-1 strain (AID 157); conditions: S. cerevisiae mec2-1 strain, at 50.0 µM, active compounds read high
# Method in brief: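 Vehicle-treated cultures served as reference for growth inhibition of compound-exposed mec2-1 yeast.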
# [3] = NCI Yeast Anticancer Drug Screen. Data for the sgs1 mgt1 strain (AID 161);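 further: 0% = growth of cultures given vehicle only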; conditions: S. cerevisiae sgs1 mgt1 strain, at 50.0 µM, active compounds read high
# Method in brief: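 Mutant yeast exposed to compound; growth scored against vehicle-only wells.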
# [4] = NCI Yeast Anticancer Drug Screen. Data for the cln2 rad14 strain (AID 165);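 further: 0% = growth equal to vehicle treated cultures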; conditions: S. cerevisiae cln2 rad14 strain, at 50.0 µM, active compounds read high
# Method in brief: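 Each compound was tested on cln2 rad14 yeast. Inhibition of growth was calculated against vehicle-exposed controls.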
# [5] = NCI Yeast Anticancer Drug Screen. Data for the bub3 strain (AID 167); conditions: S. cerevisiae bub3 mutant strain, at 50.0 µM, active compounds read high
# Method in brief: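 Inhibition values come from growth of compound-treated mutant yeast normalised to vehicle-treated controls.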
# [6] = NCI Yeast Anticancer Drug Screen. Data for the mlh1 rad18 strain (AID 175); conditions: S. cerevisiae mlh1 rad18 strain growth inhibition; at 50.0 µM; active compounds read high
# Method in brief: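 Vehicle-treated cultures served as the reference for growth inhibition in a yeast strain carrying DNA damage repair alterations exposed to each compound.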
SMILES,growth inhibition [1],growth inhibition [2],growth inhibition [3],growth inhibition [4],growth inhibition [5],growth inhibition [6]
[C-]#[O+].[C-]#[O+].[C-]#[O+].[CH3][Sn]([c]1ccccc1)[c]1ccccc1.[W].[c-]1[c-][c-][cH-][c-]1,98.2% (active),99.3% (active),98.5% (active),97.5% (active),99.3% (active),97.5% (active)
CCN1C(=O)NC(=O)C(C)(N2CCCCC2)C1=O (stereo not given),13.4%,5.3%,25.9%,15.2%,10.7%,28.7%
CN1C(=O)C[N+]([O-])=C(c2ccccc2)c2cc(Cl)ccc21,2.45%,0.9%,-10.1%,18.6%,-5.15%,-13.7%
CCCCCCCCCCC(=O)O,0.25%,-2.2%,24.9%,-4.65%,-15.4%,15.2%
[Se]=[Hf]=[Se],1.35%,-24.7%,-28.7%,-8.6%,-11.8%,-26.6%
O=C(Nc1ccc(S(=O)(=O)F)cc1)c1ccc2ccccc2c1O,9.85%,31.8%,32.5%,2.15%,27.9%,25.4%
CCCCCCCC(=O)[O-].N.N.N.N.N.[Co+3].[O-][Cl+3]([O-])([O-])[O-],-16.1%,20.2%,-46.8%,9.1%,-10.7%,-13.3%
C/C(CCl)=N/NC1=NC(C)(CCC2(C)N=C(N/N=C(/C)CCl)SP2(=O)NC23CC4CC(CC(C4)C2)C3)P(=O)(NC23CC4CC(CC(C4)C2)C3)S1 (stereo not given),-9.25%,1.15%,16.8%,-21.8%,-19.5%,-28.8%
C=CCNC(=O)C(Br)C(C)C (stereo not given),-9.8%,-40.8%,-10.6%,22.9%,-26.9%,-8.2%
NC(=O)Nc1cc(NC(N)=O)cc(N(CCCl)CCCl)c1,-7%,-19.7%,-20.1%,-7.15%,-15.7%,-24.1%
O=S1(=O)CC2(N3CCOCC3)C3CCC(C3)C21 (stereo not given),24%,4.6%,0.6%,-0.4%,9.15%,11.6%
C1=CC2C=CC(C=C1)[PH+]2c1ccccc1.[C-]#[O+].[C-]#[O+].[C-]#[O+].[C-]#[O+].[C-]#[O+].[Cr] (stereo not given),-30.4%,2.1%,-9.25%,21.4%,-2.15%,-9.35%
CC(C)c1cc(C(C)C)c(S(=O)(=O)N=[N+]=[N-])c(C(C)C)c1,12.6%,-0.8%,-31.4%,-8.3%,-16.9%,-7.95%
CC(C)[C@]12O[C@H]1[C@@H]1O[C@]13[C@]1(O[C@H]1C[C@H]1C4=C(C(=O)OC4)[C@@H](O)C[C@@]13C)[C@@H]2O,-8.4%,-18.4%,6%,-5.85%,-0.3%,-12.8%
O=C(NC(CCS(=O)(=O)NCc1ccc(S(=O)(=O)F)cc1)C(=O)OCc1ccccc1)OCc1ccccc1 (stereo not given),26.8%,5.7%,16.6%,15.4%,0.2%,29.9%
c1ccc(N2CCN(c3ccccc3)CC2)cc1,-31.7%,-8.35%,-1.15%,-57.5%,37.8%,13.8%
Oc1ccccc1C1NCCc2[nH]cnc21 (stereo not given),39%,11.3%,14.4%,30.8%,4.15%,7.9%
CCC1CCC2CCCC(C)N12 (stereo not given),9.05%,4.25%,-3.2%,1.5%,8.2%,7.75%
Cc1ccc2cc3c(ccc4ccccc43)c3c2c1CC3,-9.05%,-23.9%,-2.75%,-3.4%,13.3%,1.85%
O=C1C=CC(=O)N1c1ccccc1Cl (tested in a mixture with another compound),20.2%,4.15%,20.5%,4.2%,21.2%,6.7%

SMILES,growth inhibition [1],growth inhibition [2],growth inhibition [3],growth inhibition [4],growth inhibition [5],growth inhibition [6]
CSc1nc2cc(Cl)ccc2c2c1C=NCCN2,28.6%,19.2%,13.7%,-43.4%,-24.1%,4.05%
Cc1c[nH]cn1.Cc1c[nH]cn1.Cc1c[nH]cn1.Cc1c[nH]cn1.Cc1c[nH]cn1.Cc1c[nH]cn1.N#CS.[Mn+2],6.1%,4.3%,4.35%,-4.8%,4.1%,5.05%
O=C(O)C(Cc1cnc[nH]1)N1C(=O)c2ccccc2C1=O (stereo not given),-16.6%,-12.9%,-1%,-24.9%,-10%,-8.85%
CC1CN1C1c2ccccc2CC1O (stereo not given),1.2%,-13.2%,-11.8%,-15.4%,-20.3%,-8.95%
CCOP(=O)(O)CP(=O)(O)OCC.CCOP(=O)(O)CP(=O)(O)OCC.[Cr],-61.8%,-11.4%,-32.2%,-40.5%,2.7%,-27.2%
O=c1c2cc(Br)cc(Br)c2nc(CCCl)n1-c1ccc(O)c([N+](=O)[O-])c1,-2%,15.8%,-9.95%,16.3%,-7.5%,-0.8%
OCCN1CCN(c2cccc(Cl)c2)CC1,-7.5%,-12.7%,-34.6%,-11.1%,-8.05%,-4.8%
COc1ccc(N2CC=C(c3ccccc3)OP2(=O)N(CCCl)CCCl)cc1 (stereo not given),-49.8%,-4.5%,-3.45%,9.75%,6.4%,-3.2%
[C-]#[O+].[C-]#[O+].[C-]#[O+].[Cr].c1ccc([PH+](CC[As](c2ccccc2)c2ccccc2)CC[As](c2ccccc2)c2ccccc2)cc1,5.45%,-7.65%,27.7%,2.6%,11.1%,38.9%
Nc1ccc(S(=O)(=O)F)cc1,-22%,-54%,-34.6%,16.8%,-35.3%,-22.2%
N#CC(C#N)=Cc1ccccc1C(=O)O,14.9%,11.3%,-12.3%,14.7%,7.15%,-4.1%
NNC(=O)Nc1ccc([N+](=O)[O-])cc1[N+](=O)[O-],63.8%,0%,34.7%,20.2%,38.4%,20.5%
CCC1(N)C(=O)OCc2c1cc1n(c2=O)Cc2cc3ccccc3nc2-1 (stereo not given),4.8%,-17.5%,-39.6%,-7.75%,-17.1%,-12.3%
CO[C@H](C)[C@](O)(C(=O)OCC1=CC[N+]2([O-])CC[C@H](O)[C@@H]12)C(C)C (stereo not given in full),1.75%,-20.2%,2.35%,7.25%,-8.95%,-10.2%
CN(C)c1ccc(C=C2C(=O)NC(=O)NC2=O)cc1,37.9%,-16.4%,19.1%,14.4%,14.8%,9.65%
COc1ccc([N+](=O)[O-])cc1,23.6%,-5.8%,12.6%,20.9%,1.1%,-20.9%
Cc1cccc(OP(=O)(c2ccccc2)c2ccccc2)c1,15.7%,0.35%,22.6%,-40.6%,3.55%,-15.9%
NC(c1ccccc1)C(Cl)c1ccccc1 (stereo not given),-6.9%,-54.3%,3.15%,-20.8%,14.9%,-7.55%
CCOP(=O)(OCC)/C(C#N)=C/c1ccc(OC)cc1,2.9%,-1.8%,-11.4%,11.7%,11.1%,-1.05%
NCCc1c[nH]c2ccccc12,10.8%,-3.3%,-15.8%,9%,-0.75%,-12.8%
